Screens from PubChem.
hgDAF-12 ag – agonists of H. glycines DAF-12 nuclear receptor; HEK293 GAL4-hgDAF12 UAS-luciferase reporter, agonist luminescence; normalized to butyrate control; activation, % at 6.8 µM; actives 1.8% (n = 370,000); AID 687014;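 active = activation above a cutoff set at the mean of all screened compounds plus 3 SD, cut at about 10% in these data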;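 also: 0% = DMSO wells and 100% = sodium butyrate wells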
hcDAF12 agonist – H. contortus DAF-12 activation, primary screen | HEK293 hcDAF-12 lit1-tk-luc reporter, luminescence; 0% DMSO, 100% Δ7-dafachronic acid | activation, % at 6.8 µM | actives 1.4% (n = 370,000) | AID 652067;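 active = activation above the mean of all tested compounds plus 3 SD, cut at about 5.5% in these data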;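 also: 100% = response to 3 µM Δ7-dafachronic acid high control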
DAX1 inh-1 – inhibitors of DAX1 repression of SF-1 activated StAR promoter | AID 652010 | HEK293T StAR-luciferase reporter, SF-1/DAX-1 repression relief | inhibition, % at 6.8 µM | actives 1.1% (n = 370,000);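 active = inhibition above the mean over all tested compounds plus 3 SD, cut at about 3.6% in these data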;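 also: 0% = DAX-1 cells with DMSO and 100% = cells lacking DAX-1 with DMSO; higher inhibition means more luminescence from relief of DAX-1 repression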
ssDAF12 agonist – activates DAF-12 receptor from parasite S. stercoralis; HEK293 ssDAF-12/GRIP1 lit1-tk-luc reporter, luminescence; % of 3 µM dafachronic acid response; activation, % at 6.8 µM; actives 1% (n = 370,000);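 active = activation above the mean over all tested compounds plus 3 SD, cut at about 0.9% in these data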;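 also: 0% = DMSO-only wells and 100% = 3 µM delta7-dafachronic acid wells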
DAX1 inh-2 – inhibitors of human orphan nuclear receptor DAX1 (NR0B1); P51843; HEK293 Gal4-DAX1 luciferase reporter, luminescence; inhibition, % at 6.75 µM; actives 0.99% (n = 340,000);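 active = inhibition above the mean over all tested compounds plus 3 SD, cut at about 4.2% in these data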;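 also: 0% = DAX1-transfected cells with DMSO and 100% = empty-vector control cells with DMSO; inhibition shows as a rise in luminescence from relieved DAX1 repression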
Target sequence (P51843 207-470 limits assumed): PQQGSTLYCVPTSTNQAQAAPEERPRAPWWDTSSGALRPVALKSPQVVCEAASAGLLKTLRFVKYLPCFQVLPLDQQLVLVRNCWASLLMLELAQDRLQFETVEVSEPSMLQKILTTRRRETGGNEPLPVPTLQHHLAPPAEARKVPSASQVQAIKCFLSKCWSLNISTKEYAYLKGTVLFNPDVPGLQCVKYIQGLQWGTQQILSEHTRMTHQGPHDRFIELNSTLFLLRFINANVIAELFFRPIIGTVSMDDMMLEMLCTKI
Active calls of the source: *; nt = not tested or not shown. Most compounds without a hit are left out; they make up all but 4.1% or so of the library.

SMILES | hgDAF-12 ag | hcDAF12 agonist | DAX1 inh-1 | ssDAF12 agonist | DAX1 inh-2
COc1cc(/C=C/C(=O)C2C(=O)C=C(C)OC2=O)cc(OC)c1O (stereo unspecified) | -2 | 3 | 0 | 0 | 0
Cc1cccc(OCCn2c(=O)sc3ccccc32)c1 | 8 | 1 | 1 | 0 | 1
O=C(CCCc1ccccc1)NC1CC1 | 1 | 5.7* | 0 | -1 | 0
O=C(/C=C/c1cccc(F)c1)OCC(=O)N1CCCc2ccccc21 | 2 | 1 | 2 | -1 | 0
COc1ccc(N=Cc2oc3ccc4ccccc4c3c2O)cc1 | 5 | 3 | 2 | 1.2* | 0
CC1CC1C(=O)Nc1nc2ccc(S(C)(=O)=O)cc2s1 (stereo unspecified) | 1 | -1 | 0 | -1 | -2
N/C(=N\OC(=O)c1ccc(Cl)cc1Cl)c1ccncc1 | 7 | 1 | 1 | -1 | -1
Cc1ccnc(NC(=O)CCCNC(=O)c2ccc(Cl)cc2)c1 | 8 | 1 | 4.0* | 0 | 1
Nc1[nH]n(-c2ccccc2)c(=O)c1N=Nc1ccc(F)cc1 | 9 | 3 | 3 | 0 | nt
ClC(CCN1CCN(Cc2ccccc2)CC1)c1ccccc1 (stereo unspecified) | -2 | -1 | 0 | -1 | 5.7*
COc1ccc(NC(=O)c2ccccc2F)cc1Cl | 11* | 3 | 2 | 0 | 1
COCCn1c(C)cc(C(=O)CSc2nc3ccccc3c(=O)[nH]2)c1C | 7 | 3 | 2 | 0 | 6.5*
O=C(CSc1nc2c([nH]c3ccccc32)c(=O)n1-c1ccccc1)N1CCOCC1 | 3 | 6.0* | 0 | -1 | 0
CCN(c1cccc(C)c1)C(C(=O)Nc1ccc(OC)cc1)c1cc2c(cc1[N+](=O)[O-])OCO2 (stereo unspecified) | 0 | 0 | 0 | -1 | 1
COc1ccc(F)c(CN(C)CC2CCCN(CCc3ccc(F)cc3)C2)c1 (stereo unspecified) | 0 | 0 | 0 | -1 | 4.5*
Cc1ccc(Cl)cc1NC(=O)CCC(=O)O | 4 | -1 | 0 | -2 | 5.0*
Fc1cccc(/C=N/Nc2ncnc3nc[nH]c23)c1 | 1 | 2 | 3 | -1 | 0
Cc1cccnc1Nc1nc(-c2ccc(O)cc2O)cs1 | 1 | 1 | 0 | 0 | 0
Clc1cnc(N/N=C/c2cccs2)c(Cl)c1 | 9 | 1 | 2 | 1.0* | 3
O=C(c1ccccc1)N1N=C(c2cccs2)CC1c1ccccc1O (stereo unspecified) | -1 | 2 | 0 | -1 | 3
FC(F)(F)c1ccc(Oc2ccc(Cl)cc2Br)nc1 | 0 | -1 | 0 | 25* | 0
C[C@H]1[C@@H](OC(=O)NCc2ccccc2Cl)CC[C@@]23CCCN2C(=O)CCC[C@@H]13 | 2 | -1 | nt | -2 | nt
COc1cc(NC(=O)c2[nH]c(C)c(C(C)=O)c2C)c(OC)cc1Cl | 8 | 4 | nt | -1 | nt
CCOC(=O)c1c(C)[nH]c(C(=O)OCc2ccc(C)cc2)c1C | 4 | 1 | 4.2* | 0 | 0
C=C1C(=O)[C@]23C[C@H]1CC[C@H]2[C@]1(C)[C@@H](O)CC[C@@](C)(C(=O)O)[C@H]1C[C@@H]3O | -1 | 0 | 4.3* | 0 | nt
SMILES | hgDAF-12 ag | hcDAF12 agonist | DAX1 inh-1 | ssDAF12 agonist | DAX1 inh-2
O=C(/C=C/c1ccc2c(c1)OCCCO2)c1ccccc1O | 11* | 2 | 2 | 0 | 3
O=C(CCn1c(=S)oc2ccccc21)NC1CCCCC1 | 3 | 0 | 0 | 5.3* | 4
CCCN(CCC)S(=O)(=O)c1cccc(-c2csc(C)n2)c1 | -2 | -2 | -1 | -1 | 0
c1ccc(-c2nc(-c3cccs3)[nH]c2-c2ccccc2)cc1 | -2 | -1 | -1 | -1 | 0
Cc1oc2c(C)c3oc(=O)c(CCC(=O)NCCCN4CCOCC4)c(C)c3cc2c1C | -2 | -2 | 0 | 0 | 6.7*
COc1ccc(CCNC(=O)c2cc3ccccn3n2)cc1 | -2 | -1 | 0 | -1 | nt
O=C(O)CSc1nnc(-c2ccc3c(c2)OCO3)o1 | 3 | 1 | 0 | 0 | 0
COC(=O)c1sccc1N/N=C/c1cccc(Oc2ccccc2)c1 | 11* | 1 | 2 | -1 | 2
COc1ccc2oc(=O)c(C(=O)Nc3ccccc3C)cc2c1 | 12* | 4 | 2 | 0 | 3
O=C(NCc1ccccc1Cl)C1CCCN(c2nc3ccccc3o2)C1 (stereo unspecified) | 3 | -2 | 0 | -2 | nt
CN1CCN(CCCNC(=O)c2cc3c(-c4ccc(Cl)cc4)nn(C)c3s2)CC1 | 0 | 5.6* | 2 | 0 | 3
CCOC(=O)[C@@]12CCCC3=C1N(CCC3)C(=O)[C@H]2CC(=O)N1CCC(c2ccccc2)CC1 | -4 | -1 | 1 | -2 | nt
COc1cc(-c2nnc(SCC(=O)NN=Cc3c[nH]c4ccccc34)n2-c2ccccc2)cc(OC)c1OC | -4 | 1 | -3 | -1 | nt
O=S(=O)(Cc1nc2ccccc2s1)c1ccccc1 | 11* | 4 | 3 | 0 | 1
Cc1onc(NC(=O)c2ccc(Cl)cc2Cl)c1Br | 11* | 1 | 2 | -1 | -1
O=C(Nc1ccc(Cl)cn1)c1ccc(Oc2ccccc2)cc1 | 13* | 4 | 2 | 0 | 1
Cc1ccc(NC(=O)c2cnn(-c3ccccc3)c2C)cc1 | 11* | 4 | 2 | 1.1* | 2
CCCCN(CC)CCNC(=O)c1cc2c(-c3ccccc3F)nn(C)c2s1 | -1 | 2 | 1 | -1 | 1
CCC(=O)Nc1c(C(=O)Nc2ccc3c(c2)OCCO3)oc2ccccc12 | 9 | 4 | 3 | 0 | 0
CCS(=O)(=O)NCc1cn2c(C)csc2n1 | 1 | 3 | -1 | 0 | 0
O=C(c1cncnc1)N1CCC(n2nnc3ncccc32)CC1 | -1 | -2 | -1 | -1 | nt
CC1CN(c2ccnc3cc(Cl)ccc23)CCN1C(=O)c1ccc(Cl)cc1 (stereo unspecified) | -6 | -5 | nt | -2 | nt
O=C(c1cccs1)c1coc2ccc(O)cc12 | 12* | 2 | 1 | -1 | 4
COc1ccc2nc(N)sc2c1 | 5 | 3 | 0 | -1 | 1
COc1ccc(Nc2ncnc3ccccc23)cc1 | 9 | 1 | 1 | -1 | 1
Nc1[nH]c2cc(C(F)(F)F)ccc2c1C(=O)NC1CCCCC1 | 2 | 5 | -1 | 1 | nt
COCCCNC(=O)c1oc(=O)c2ccccc2c1-c1ccc(C)cc1 | 2 | -2 | 0 | -1 | nt
